Laboratory results from PubChem BioAssay (Tox21).
The source made the active and inactive calls. A call without a number means that no potency is given here. Unless noted, calls come from the whole dose curve; as a rule, active = well fitted curve in the direction sought with a large enough effect in the repeat runs; inconclusive = weak or mixed curves; inactive = no such curve, though single readings can be large; an effect the other way counts as inactive or inconclusive. Non-standard residues stand in square brackets, D forms with d. Residues, ends and D or L forms follow the SMILES beside them. pGlu = O=C1CC[C@@H](C(=O)O)N1; Thz = O=C(O)[C@@H]1CSCN1

Columns and labels:
[1] = qHTS assay to identify small molecule antagonists of the thyroid receptor (TR) signaling pathway - cell viability counter screen (AID 743064); note: nearly all actives have a fitted effect of over 50% in size; note: potency is the fitted concentration of half-maximal effect
How it was run: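 GH3.TRE-Luc rat pituitary cells dosed after 4 hr plating, co-stimulated with T3 at 1 nM final, incubated 23.5 h at 37 C. Viability measured in the same wells by CellTiter-Fluor fluorescence after 30 min further at 37 C.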

[2] = qHTS assay to identify small molecule antagonists of the thyroid receptor (TR) signaling pathway (AID 743065); note: nearly all actives have a fitted effect of over 55% in size; note: potency is the fitted concentration of half-maximal effect
How it was run: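 GH3.TRE-Luc rat pituitary cells (two TREs driving luciferase) were dosed with compound, then stimulated with 1 nM T3 (final) for 23.5 h at 37 C. ONE-Glo luminescence was the read-out, with CellTiter-Fluor fluorescence as the cytotoxicity counter-screen.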

[3] = tested on: thyroid hormone receptor (rat, GH3 cells); assay: qHTS assay to identify small molecule agonists of the thyroid receptor (TR) signaling pathway (AID 743066; calls by dose curve)
[4] = molecular target: Estrogen receptor (Homo sapiens) (UniProt P03372); assay: qHTS assay to identify small molecule antagonists of the estrogen receptor alpha (ER-alpha) signaling pathway (AID 743069; active = well fitted curve in the direction sought with a large enough effect in the signal ratio in the repeat runs, not every such curve was filed as active; inconclusive = weak or mixed curves, or effect the other way; inactive = no such curve, though single readings can be large or run the other way; the % refers to the signal ratio; note: potency is the fitted concentration of half-maximal effect)
Estrogen receptor (Homo sapiens), sequence (P03372 whole entry, looked up): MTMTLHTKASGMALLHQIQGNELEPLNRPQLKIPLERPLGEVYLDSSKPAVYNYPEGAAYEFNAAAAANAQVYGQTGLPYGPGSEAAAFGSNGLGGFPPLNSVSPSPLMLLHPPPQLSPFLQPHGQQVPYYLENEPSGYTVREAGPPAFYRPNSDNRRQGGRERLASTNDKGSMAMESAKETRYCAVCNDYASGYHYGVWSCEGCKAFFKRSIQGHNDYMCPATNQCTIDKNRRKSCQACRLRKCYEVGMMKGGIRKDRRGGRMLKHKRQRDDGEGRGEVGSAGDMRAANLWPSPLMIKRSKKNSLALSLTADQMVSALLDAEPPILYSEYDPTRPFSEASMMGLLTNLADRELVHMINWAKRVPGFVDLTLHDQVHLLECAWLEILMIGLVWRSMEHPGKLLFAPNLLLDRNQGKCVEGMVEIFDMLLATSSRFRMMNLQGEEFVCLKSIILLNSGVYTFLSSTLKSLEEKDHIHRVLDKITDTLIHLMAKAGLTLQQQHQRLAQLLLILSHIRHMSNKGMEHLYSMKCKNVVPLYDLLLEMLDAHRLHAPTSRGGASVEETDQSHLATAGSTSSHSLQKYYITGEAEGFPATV
How it was run: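 HEK293 ER-alpha-UAS-bla GripTite cells, held overnight in 2% charcoal-stripped FBS, 5,000 cells/well, preincubated 4 h, then compound plus 17beta-estradiol for 18 h at 37C. Beta-lactamase read by LiveBLAzer B/G FRET substrate, 2 h at room temperature.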

[5] = qHTS assay to identify small molecule antagonists of the estrogen receptor alpha (ER-alpha) signaling pathway - cell viability counter screen (AID 743074; calls by dose curve;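 note: HEK293 cells carrying ER-alpha-UAS-bla reporter stimulated with 17beta-estradiol; nearly all actives have a fitted effect of over 45% in size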)
[6] = molecular target: Estrogen receptor (Homo sapiens) (UniProt P03372); assay: qHTS assay to identify small molecule agonists of the estrogen receptor alpha (ER-alpha) signaling pathway (AID 743075; calls by dose curve; note: potency is the fitted concentration of half-maximal effect)
[7] = molecular target: Estrogen receptor (Homo sapiens) (UniProt P03372); assay: qHTS assay to identify small molecule agonists of the estrogen receptor alpha (ER-alpha) signaling pathway using the BG1 cell line (AID 743079); details: BG1Luc4E2 cells, ERE-luciferase agonist, 22 h; activation: at 70.3 µM (top of the series); note: nearly all actives have a fitted effect of over 20% in size; note: potency is the fitted concentration of half-maximal effect
[8] = qHTS assay to identify small molecule antagonists of the estrogen receptor alpha (ER-alpha) signaling pathway using the BG1 cell line (AID 743080; calls by dose curve;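 note: BG1 cells stimulated with 17beta-estradiol alongside compound; nearly all actives have a fitted effect of over 25% in size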)
How it was run: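 Endogenous full-length ER-alpha in BG1-Luc-4E2 cells drives a stably integrated 4×ERE luciferase gene; compounds were tested against 17beta-estradiol over 21.5 h, with luminescence and multiplexed viability fluorescence recorded.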

[9] = qHTS assay to identify small molecule antagonists of the estrogen receptor alpha (ER-alpha) signaling pathway using the BG1 cell line - cell viability counter screen (AID 743081);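 note: compound given together with 17beta-estradiol as the ER stimulus; nearly all actives have a fitted effect of over 45% in size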; note: potency is the fitted concentration of half-maximal effect
[10] = molecular target: Aromatase (Homo sapiens) (UniProt P11511); assay: qHTS assay to identify aromatase inhibitors (AID 743083); note: nearly all actives have a fitted effect of over 55% in size
Aromatase (Homo sapiens), sequence (P11511 whole entry, looked up): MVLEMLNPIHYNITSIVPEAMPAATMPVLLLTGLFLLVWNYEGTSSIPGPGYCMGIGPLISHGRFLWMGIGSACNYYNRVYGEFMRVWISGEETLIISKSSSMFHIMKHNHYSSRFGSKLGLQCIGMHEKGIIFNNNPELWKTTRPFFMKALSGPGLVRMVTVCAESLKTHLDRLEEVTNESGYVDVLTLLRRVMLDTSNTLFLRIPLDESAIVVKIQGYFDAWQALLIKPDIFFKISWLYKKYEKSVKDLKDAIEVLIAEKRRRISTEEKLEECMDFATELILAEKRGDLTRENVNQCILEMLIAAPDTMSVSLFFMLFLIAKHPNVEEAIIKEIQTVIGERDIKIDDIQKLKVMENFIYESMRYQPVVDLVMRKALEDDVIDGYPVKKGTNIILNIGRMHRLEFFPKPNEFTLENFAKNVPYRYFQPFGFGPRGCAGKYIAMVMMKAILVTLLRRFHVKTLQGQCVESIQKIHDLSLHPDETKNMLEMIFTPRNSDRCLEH

Compound | Potency [1] | Potency [2] | Potency [3] | Potency [4] | Potency [5] | Potency [6] | Potency [7] | Potency [8] | Potency [9] | Potency [10]
COc1ccc2c(c1)N(C[C@H](C)CN(C)C)c1ccccc1S2 | 4.52 µM (active) | 10.1 µM (active) | inactive | inactive | inactive | inactive | inactive | inactive | inactive | 
CC(=O)N[C@@H]1C(O[C@H]2O[C@H](C(=O)O)C(O)[C@H](O)[C@H]2O)[C@H](O)[C@@H](CO)O[C@H]1O[C@@H]1C(C(=O)O)O[C@@H](O[C@H]2[C@H](O)[C@@H](CO)OC(O)[C@@H]2NC(C)=O)[C@H](O)[C@H]1O (stereo not given in full) | inactive | inactive | inactive | inactive | inactive | inactive | inactive | inactive | inactive | inactive
O=C1O[C@H]2[C@H](O)[C@@H]1OC(O)[C@H]2O (stereo not given in full) | inactive | inactive | inactive | inactive | inactive | inactive | 13.3 µM (active) | inactive | inactive | inactive
NCc1ccccc1CC(=O)N[C@@H]1C(=O)N2C(C(=O)O)=C(CSc3nnnn3CC(=O)O)CS[C@H]12 | inactive | inactive | inactive | inactive | inactive | inactive | inactive | inactive | inactive | inactive
CC1(C)S[C@@H]2[C@H](NC(=O)[C@H](N)c3ccccc3)C(=O)N2[C@H]1C(=O)OCOC(=O)[C@@H]1N2C(=O)C[C@H]2S(=O)(=O)C1(C)C | inactive | inactive | inactive | 13.4 µM [inconclusive] (active) | inactive | inactive | inactive | inactive | inactive | inactive
C=CCSSSCC=C | inactive | inactive | inactive | inactive | inactive | inactive | 29.8 µM (active) | inactive | inactive | inactive
CC[C@H]1NC(=O)[C@@H](NC(=O)c2ncccc2O)[C@@H](C)OC(=O)[C@H](c2ccccc2)NC(=O)[C@@H]2CC(=O)CCN2C(=O)[C@H](Cc2ccccc2)N(C)C(=O)[C@@H]2CCCN2C1=O | inactive | inactive | inactive | inactive | inactive | inactive | inactive | inactive | inactive | inactive
O=C1CC[C@@H](C(=O)N2CSC[C@H]2C(=O)O)N1 ([pGlu]-[Thz]-OH) | inactive | inactive | inactive | inactive | inactive | inactive | inactive | inactive | inactive | inactive
COc1cc([C@@H]2c3cc4c(cc3C(O[C@@H]3O[C@@H]5COC(c6cccs6)O[C@H]5[C@H](O)[C@H]3O)C3COC(=O)[C@@H]32)OCO4)cc(OC)c1O (stereo not given in full) | 2.37 µM (active) | 0.531 µM (active) | inactive | 6.74 µM [inconclusive] (active) | inactive | inactive |  |  |  | 
CC(=O)N[C@@H](C=O)[C@@H](O)[C@H](O)[C@H](O)CO | inactive | inactive | inactive | inactive | inactive | inactive | inactive | inactive | inactive | inactive
C[N@+]12CCCC[C@@H]1CCC(=C(c1cccs1)c1cccs1)C2 | inactive | inactive | inactive | inactive | inactive | inactive | inactive | inactive | inactive | inactive
S=C=Nc1ccc(N=C=S)cc1 | inactive | inactive | inactive | inactive | inactive | 15.1 µM [inconclusive] (active) | 1.06 µM (active) | inactive | inactive | inactive
Cn1nnnc1SCC1=C(C(=O)O)N2C(=O)[C@@H](NC(=O)[C@H](OC=O)c3ccccc3)[C@H]2SC1 | inactive | inactive | inactive | inactive | inactive | inactive | inactive | inactive | inactive | inactive
O=C(O)[C@H]1/C(=C/CO)O[C@@H]2CC(=O)N21 | inactive | inactive | inactive | inactive | inactive | inactive | inactive | inactive | inactive | inactive
CN(C)CC/C=C1/c2ccccc2CSc2ccccc21 | 4.52 µM (active) | 9.02 µM (active) | inactive | inactive | inactive | inactive | inactive | inactive | inactive | inactive
CC[C@H]1OC(=O)[C@H](C)[C@@H](O[C@H]2C[C@@](C)(OC)[C@@H](O)[C@H](C)O2)[C@H](C)[C@@H](O[C@@H]2O[C@H](C)C[C@H](N(C)C)[C@H]2O)[C@](C)(O)C[C@@H](C)[C@@H]2N[C@@H](COCCOC)O[C@@H]([C@H]2C)[C@]1(C)O | inactive | inactive | inactive | inactive | inactive | inactive | inactive | inactive | inactive | inactive
COC(=O)CC[C@H](N)C(=O)O | inactive | inactive | inactive | inactive | inactive | inactive | inactive | inactive | inactive | inactive
Cn1nnnc1SCC1=C(C(=O)O)N2C(=O)[C@@H](NC(=O)[C@H](O)c3ccccc3)[C@H]2SC1 | inactive | inactive | inactive | inactive | inactive | inactive | inactive | inactive | inactive | inactive
CC(=O)O[C@H]1C[C@@]2(C)[C@@H](C[C@@H](O)[C@H]3[C@@]4(C)CC[C@@H](O)[C@@H](C)[C@@H]4CC[C@@]32C)/C1=C(\CCC=C(C)C)C(=O)O | inactive | inactive | inactive | inactive | inactive | inactive | inactive | inactive | inactive | inactive

Compound | Potency [1] | Potency [2] | Potency [3] | Potency [4] | Potency [5] | Potency [6] | Potency [7] | Potency [8] | Potency [9] | Potency [10]
O=C(NCCNCC(O)COc1ccc(O)cc1)N1CCOCC1 (stereo not given) | inactive | inactive | inactive | inactive | inactive | inactive | inactive | inactive | inactive | inactive
O=C(O)C1=C(CSc2nnnn2CS(=O)(=O)O)CS[C@@H]2[C@H](NC(=O)[C@H](O)c3ccccc3)C(=O)N12 | inactive | inactive | inactive | inactive | inactive | inactive | 37.6 µM (active) | inactive | inactive | inactive
CC[C@H](CC[C@@H](C)[C@H]1CC[C@H]2[C@@H]3CC=C4C[C@@H](O)CC[C@]4(C)[C@H]3CC[C@]12C)C(C)C | inactive | inactive | inactive | inactive | inactive | inactive | inactive | inactive | inactive | inactive
CC(Oc1ccccc1)C(=O)N[C@@H]1C(=O)N2[C@@H]1SC(C)(C)[C@@H]2C(=O)O (stereo not given in full) | inactive | inactive | inactive | inactive | inactive | inactive | inactive | inactive | inactive | inactive
CC1(C)[C@@H]2CC[C@@]1(C)[C@H](OC(=O)CSC#N)C2 | inactive | inactive | inactive | inactive | inactive | inactive | inactive | inactive | inactive | inactive
C=C[C@]1(C)C[C@@H](OC(=O)CSCCN(CC)CC)[C@]2(C)[C@H](C)CC[C@]3(CCC(=O)[C@H]32)[C@@H](C)[C@@H]1O | 10.6 µM (active) | 23.7 µM (active) | inactive | inactive | inactive | inactive | inactive | inactive | 10.6 µM (active) | inactive
OC[C@H]1O[C@@H](n2cnc3c2NC=NC[C@H]3O)C[C@@H]1O | inactive | inactive | inactive | inactive | inactive | inactive | inactive | inactive | inactive | inactive
CN1c2c(nc(N)[nH]c2=O)NCC1CNc1ccc(C(=O)NC(CCC(=O)O)C(=O)O)cc1 (stereo not given) | inactive | inactive | inactive | inactive | inactive | inactive | inactive | inactive | inactive | inactive
CCCCCCCCCCCCCCCC(=O)O[C@@H]1[C@@H](O)[C@@H](O)[C@@H]([C@H](NC(=O)[C@@H]2C[C@@H](CCC)CN2C)[C@H](C)Cl)O[C@@H]1SC | inactive | inactive | inactive | inactive | inactive | inactive | inactive | inactive | inactive | inactive
O=C1NCCN1c1ncc([N+](=O)[O-])s1 | inactive | inactive | inactive | inactive | inactive | inactive | inactive | inactive | inactive | inactive
C[Se]CCC(N)C(=O)O (stereo not given) | inactive | inactive | inactive | inactive | inactive | inactive | inactive | inactive | inactive | inactive
CC(C)CN(C[C@@H](O)[C@H](Cc1ccccc1)NC(=O)O[C@H]1CO[C@H]2OCC[C@H]21)S(=O)(=O)c1ccc(N)cc1 | inactive | inactive | inactive | inactive | inactive | inactive | inactive | inactive | inactive | inactive
COCC1=C(C(=O)OC(C)OC(=O)OC(C)C)N2C(=O)[C@@H](NC(=O)/C(=N\OC)c3csc(N)n3)[C@H]2SC1 (stereo not given in full) | inactive | inactive | inactive | inactive | inactive | inactive | inactive | inactive | inactive | inactive
COc1ccc(C(=O)CCC(=O)O)c2ccccc12 | inactive | inactive | inactive | inactive | inactive | inactive | inactive | inactive | inactive | inactive
NC(=O)OCC(O)COc1ccc(Cl)cc1 (stereo not given) | inactive | inactive | inactive | inactive | inactive | inactive | inactive | inactive | inactive | inactive
O=C(O)c1ccc(OCCn2ccnc2)cc1 | inactive | inactive | inactive | inactive | inactive | inactive | inactive | inactive | inactive | inactive
C[C@@H]1C/C=C/C=C/C=C/C=C/[C@H](O[C@@H]2O[C@H](C)[C@@H](O)[C@H](N)[C@@H]2O)C[C@@H]2O[C@](O)(C[C@@H](O)C[C@H]3O[C@@H]3/C=C/C(=O)O1)C[C@H](O)[C@H]2C(=O)O | inactive | inactive | inactive | inactive | inactive | inactive | inactive | inactive | inactive | inactive
Cc1nc(NS(=O)(=O)c2ccc(N)cc2)nc(C)c1Br | inactive | inactive | inactive | inactive | inactive | inactive | inactive | inactive | inactive | inactive
C[C@H](N)C(=O)N[C@@H](C)P(=O)(O)O | inactive | inactive | inactive | inactive | inactive | inactive | inactive | inactive | inactive | inactive
